# ± gives the standard deviation.
# T1: HaloTag-ATRX ADD domain (163-292)
# T1 chain: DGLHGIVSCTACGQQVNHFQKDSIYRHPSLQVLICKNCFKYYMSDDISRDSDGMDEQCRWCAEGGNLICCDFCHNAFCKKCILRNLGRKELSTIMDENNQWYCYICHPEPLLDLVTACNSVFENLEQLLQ
# Assays:
# Assay in all cases: peptide microarray binding signal (635 nm), min-max normalized on array (fraction of array maximum); higher = stronger binding
# [1] = target: T1, HaloTag-ATRX ADD domain (163-292)
# In short: (§1)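 Arrays carried histone 13-mer peptide–cellulose conjugates printed in triplicate on nitrocellulose alongside a Cy3 tracer. After overnight blocking at 4°C, they were incubated for 1 h at 4°C with biotin-labelled HaloTag reader fusions (10 nM to 1 μM) plus streptavidin-Alexa Fluor 647, or with rabbit histone antibodies (1:10,000 to 1:2,000) plus anti-rabbit Alexa 647. Scanning on an Axon GenePix 4000B used 635 nm for signal and 532 nm for misprints. The binding signal reported is each triplicate's mean spot intensity after per-library min-max scaling.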
# [2] = target: HaloTag-ING2 PHD (mouse Ing2 200-280)
# In short: as §1
# [3] = target: anti-H3K4me3 antibody ab8580
# In short: as §1
# [4] = target: anti-H3K9me3 antibody ab8898
# In short: as §1
# [5] = peptide region: H3 73-85, peptide modifications: H3K79me1 H3T80ph, binder concentration: 1:2,000 dilution
# [6] = peptide region: H3 73-85, peptide modifications: H3K79me1 H3T80ph, binder concentration: 1:10,000 dilution
# [7] = peptide region: H3 50-62, peptide modifications: H3K56ac, binder concentration: 1:2,000 dilution
# [8] = peptide region: H3 50-62, peptide modifications: H3K56ac, binder concentration: 1:10,000 dilution
# [9] = peptide region: H3 73-85, peptide modifications: H3K79me2 H3T80ph, binder concentration: 1:2,000 dilution
# [10] = peptide region: H3 73-85, peptide modifications: H3K79me2 H3T80ph, binder concentration: 1:10,000 dilution
# [11] = peptide region: H3 50-62, peptide modifications: H3K56me3, binder concentration: 1:2,000 dilution
# [12] = peptide region: H3 50-62, peptide modifications: H3K56me3, binder concentration: 1:10,000 dilution
# [13] = peptide region: H3 50-62, peptide modifications: H3K56me3 H3T58ph, binder concentration: 1:2,000 dilution
# [14] = peptide region: H3 50-62, peptide modifications: H3K56me3 H3T58ph, binder concentration: 1:10,000 dilution
# [15] = peptide region: H3 50-62, peptide modifications: H3T58ph, binder concentration: 1:2,000 dilution
# [16] = peptide region: H3 50-62, peptide modifications: H3T58ph, binder concentration: 1:10,000 dilution
# [17] = peptide region: H3 50-62, binder concentration: 1:2,000 dilution
# [18] = peptide region: H3 50-62, binder concentration: 1:10,000 dilution
# [19] = peptide region: H3 50-62, peptide modifications: H3K56ac H3T58ph, binder concentration: 1:2,000 dilution
# [20] = peptide region: H3 50-62, peptide modifications: H3K56ac H3T58ph, binder concentration: 1:10,000 dilution
# [21] = peptide region: H3 50-62, peptide modifications: H3K56me1 H3S57ph, binder concentration: 1:2,000 dilution
# [22] = peptide region: H3 50-62, peptide modifications: H3K56me1 H3S57ph, binder concentration: 1:10,000 dilution
# [23] = peptide region: H3 73-85, peptide modifications: H3K79ac H3T80ph, binder concentration: 1:2,000 dilution
# [24] = peptide region: H3 73-85, peptide modifications: H3K79ac H3T80ph, binder concentration: 1:10,000 dilution
binder,measurement,setting,value
EIAQDFKTDLRFQ [H3 73-85 E I A Q D F Kme Tph D L R F Q],peptide microarray binding signal,"[1]; peptide region: H3 73-85, peptide modifications: H3K79me1 H3T80ph, binder concentration: 50 nM",0.001034 ± 5.2e-06
same,peptide microarray binding signal,"[1]; peptide region: H3 73-85, peptide modifications: H3K79me1 H3T80ph, binder concentration: 500 nM",0.00181 ± 3.2e-05
same,peptide microarray binding signal,"[2]; peptide region: H3 73-85, peptide modifications: H3K79me1 H3T80ph, binder concentration: 10 nM",0.00281 ± 8.7e-05
same,peptide microarray binding signal,"[2]; peptide region: H3 73-85, peptide modifications: H3K79me1 H3T80ph, binder concentration: 100 nM",0.00135 ± 7.3e-05
same,peptide microarray binding signal,[3]; [5],0.000283
same,peptide microarray binding signal,[3]; [6],0.000342 ± 3.8e-06
same,peptide microarray binding signal,[4]; [5],0.000921 ± 0.00013
same,peptide microarray binding signal,[4]; [6],0.000634
EIRRYQKSTELLI [H3 50-62 E I R R Y Q Kac S T E L L I],peptide microarray binding signal,"[1]; peptide region: H3 50-62, peptide modifications: H3K56ac, binder concentration: 50 nM",0.0121 ± 0.00021
same,peptide microarray binding signal,"[1]; peptide region: H3 50-62, peptide modifications: H3K56ac, binder concentration: 500 nM",0.0135 ± 0.0015
same,peptide microarray binding signal,"[2]; peptide region: H3 50-62, peptide modifications: H3K56ac, binder concentration: 10 nM",0.00913 ± 0.00065
same,peptide microarray binding signal,"[2]; peptide region: H3 50-62, peptide modifications: H3K56ac, binder concentration: 100 nM",0.0108 ± 0.00062
same,peptide microarray binding signal,[3]; [7],0.0016 ± 0.00024
same,peptide microarray binding signal,[3]; [8],0.00211 ± 0.00015
same,peptide microarray binding signal,[4]; [7],0.00222 ± 0.00049
same,peptide microarray binding signal,[4]; [8],0.00173 ± 6.6e-05
EIAQDFKTDLRFQ [H3 73-85 E I A Q D F Kme2 Tph D L R F Q],peptide microarray binding signal,"[1]; peptide region: H3 73-85, peptide modifications: H3K79me2 H3T80ph, binder concentration: 50 nM",0.00103 ± 3.4e-05
same,peptide microarray binding signal,"[1]; peptide region: H3 73-85, peptide modifications: H3K79me2 H3T80ph, binder concentration: 500 nM",0.000714 ± 1.2e-05
same,peptide microarray binding signal,"[2]; peptide region: H3 73-85, peptide modifications: H3K79me2 H3T80ph, binder concentration: 10 nM",0.002089 ± 1.2e-05
same,peptide microarray binding signal,"[2]; peptide region: H3 73-85, peptide modifications: H3K79me2 H3T80ph, binder concentration: 100 nM",0.000992 ± 1.1e-05
same,peptide microarray binding signal,[3]; [9],0.000283 ± 5.1e-06
same,peptide microarray binding signal,[3]; [10],0.000799 ± 5.8e-05
same,peptide microarray binding signal,[4]; [9],0.000438 ± 1.8e-05
same,peptide microarray binding signal,[4]; [10],0.000634
EIRRYQKSTELLI [H3 50-62 E I R R Y Q Kme3 S T E L L I],peptide microarray binding signal,"[1]; peptide region: H3 50-62, peptide modifications: H3K56me3, binder concentration: 50 nM",0.00232 ± 0.0002
same,peptide microarray binding signal,"[1]; peptide region: H3 50-62, peptide modifications: H3K56me3, binder concentration: 500 nM",0.0019 ± 6e-05
same,peptide microarray binding signal,"[2]; peptide region: H3 50-62, peptide modifications: H3K56me3, binder concentration: 10 nM",0.00233 ± 2.7e-05
same,peptide microarray binding signal,"[2]; peptide region: H3 50-62, peptide modifications: H3K56me3, binder concentration: 100 nM",0.002268 ± 2.2e-05
same,peptide microarray binding signal,[3]; [11],0.00259 ± 0.0002
same,peptide microarray binding signal,[3]; [12],0.00108 ± 3.8e-05
same,peptide microarray binding signal,[4]; [11],0.0209 ± 0.0092
same,peptide microarray binding signal,[4]; [12],0.00986 ± 0.0031
EIRRYQKSTELLI [H3 50-62 E I R R Y Q Kme3 S Tph E L L I],peptide microarray binding signal,"[1]; peptide region: H3 50-62, peptide modifications: H3K56me3 H3T58ph, binder concentration: 50 nM",0.0015 ± 4e-05
same,peptide microarray binding signal,"[1]; peptide region: H3 50-62, peptide modifications: H3K56me3 H3T58ph, binder concentration: 500 nM",0.00129 ± 3.6e-05
same,peptide microarray binding signal,"[2]; peptide region: H3 50-62, peptide modifications: H3K56me3 H3T58ph, binder concentration: 10 nM",0.00281 ± 8.3e-05
same,peptide microarray binding signal,"[2]; peptide region: H3 50-62, peptide modifications: H3K56me3 H3T58ph, binder concentration: 100 nM",0.0017 ± 4.6e-05
same,peptide microarray binding signal,[3]; [13],0.00109 ± 3.3e-05
same,peptide microarray binding signal,[3]; [14],0.000799 ± 2.2e-05
same,peptide microarray binding signal,[4]; [13],0.00261 ± 0.0003
same,peptide microarray binding signal,[4]; [14],0.001211 ± 1.2e-05
EIRRYQKSTELLI [H3 50-62 E I R R Y Q K S Tph E L L I],peptide microarray binding signal,"[1]; peptide region: H3 50-62, peptide modifications: H3T58ph, binder concentration: 50 nM",0.000784 ± 1.1e-05
same,peptide microarray binding signal,"[1]; peptide region: H3 50-62, peptide modifications: H3T58ph, binder concentration: 500 nM",0.00119 ± 3e-05
same,peptide microarray binding signal,"[2]; peptide region: H3 50-62, peptide modifications: H3T58ph, binder concentration: 10 nM",0.00209 ± 3.2e-05
same,peptide microarray binding signal,"[2]; peptide region: H3 50-62, peptide modifications: H3T58ph, binder concentration: 100 nM",0.000425 ± 4.9e-06
same,peptide microarray binding signal,[3]; [15],0.000151 ± 3.3e-06
same,peptide microarray binding signal,[3]; [16],0.000114 ± 1.3e-06
same,peptide microarray binding signal,[4]; [15],0.0006041 ± 5.5e-06
same,peptide microarray binding signal,[4]; [16],0.000519 ± 5.6e-06
EIRRYQKSTELLI [H3 50-62 E I R R Y Q K S T E L L I],peptide microarray binding signal,"[1]; peptide region: H3 50-62, binder concentration: 50 nM",0.00599 ± 0.00033
same,peptide microarray binding signal,"[1]; peptide region: H3 50-62, binder concentration: 500 nM",0.0144 ± 0.00044
same,peptide microarray binding signal,"[2]; peptide region: H3 50-62, binder concentration: 10 nM",0.00859 ± 0.00029
same,peptide microarray binding signal,"[2]; peptide region: H3 50-62, binder concentration: 100 nM",0.00149 ± 5.6e-05
same,peptide microarray binding signal,[3]; [17],0.00017 ± 3.2e-06
same,peptide microarray binding signal,[3]; [18],0.00514 ± 0.0014
same,peptide microarray binding signal,[4]; [17],0.00299 ± 0.00025
same,peptide microarray binding signal,[4]; [18],0.00288 ± 7.4e-05
EIRRYQKSTELLI [H3 50-62 E I R R Y Q Kac S Tph E L L I],peptide microarray binding signal,"[1]; peptide region: H3 50-62, peptide modifications: H3K56ac H3T58ph, binder concentration: 50 nM",0.00141 ± 1.8e-05
same,peptide microarray binding signal,"[1]; peptide region: H3 50-62, peptide modifications: H3K56ac H3T58ph, binder concentration: 500 nM",0.001381 ± 1.3e-05
same,peptide microarray binding signal,"[2]; peptide region: H3 50-62, peptide modifications: H3K56ac H3T58ph, binder concentration: 10 nM",0.002924 ± 2.8e-05
same,peptide microarray binding signal,"[2]; peptide region: H3 50-62, peptide modifications: H3K56ac H3T58ph, binder concentration: 100 nM",0.00149 ± 1.5e-05
same,peptide microarray binding signal,[3]; [19],0.0004719 ± 4.7e-06
same,peptide microarray binding signal,[3]; [20],0.000514 ± 5.5e-06
same,peptide microarray binding signal,[4]; [19],0.000468 ± 1.8e-05
same,peptide microarray binding signal,[4]; [20],0.00104 ± 5.9e-05
EIRRYQKSTELLI [H3 50-62 E I R R Y Q Kme Sph T E L L I],peptide microarray binding signal,"[1]; peptide region: H3 50-62, peptide modifications: H3K56me1 H3S57ph, binder concentration: 50 nM",0.00125 ± 3.7e-05
same,peptide microarray binding signal,"[1]; peptide region: H3 50-62, peptide modifications: H3K56me1 H3S57ph, binder concentration: 500 nM",0.00143 ± 2.3e-05
same,peptide microarray binding signal,"[2]; peptide region: H3 50-62, peptide modifications: H3K56me1 H3S57ph, binder concentration: 10 nM",0.00209 ± 2.4e-05
same,peptide microarray binding signal,"[2]; peptide region: H3 50-62, peptide modifications: H3K56me1 H3S57ph, binder concentration: 100 nM",0.00085 ± 2.5e-05
same,peptide microarray binding signal,[3]; [21],0.000264 ± 7.4e-06
same,peptide microarray binding signal,[3]; [22],0.000342 ± 3.8e-06
same,peptide microarray binding signal,[4]; [21],0.000861 ± 8.7e-05
same,peptide microarray binding signal,[4]; [22],0.000519 ± 5.6e-06
EIAQDFKTDLRFQ [H3 73-85 E I A Q D F Kac Tph D L R F Q],peptide microarray binding signal,"[1]; peptide region: H3 73-85, peptide modifications: H3K79ac H3T80ph, binder concentration: 50 nM",0.000721 ± 1.1e-05
same,peptide microarray binding signal,"[1]; peptide region: H3 73-85, peptide modifications: H3K79ac H3T80ph, binder concentration: 500 nM",0.00171 ± 4.6e-05
same,peptide microarray binding signal,"[2]; peptide region: H3 73-85, peptide modifications: H3K79ac H3T80ph, binder concentration: 10 nM",0.00221 ± 4.4e-05
same,peptide microarray binding signal,"[2]; peptide region: H3 73-85, peptide modifications: H3K79ac H3T80ph, binder concentration: 100 nM",0.000638 ± 7.1e-06
same,peptide microarray binding signal,[3]; [23],0.000491 ± 2.4e-05
same,peptide microarray binding signal,[3]; [24],0.000628 ± 1.8e-05
same,peptide microarray binding signal,[4]; [23],0.000951 ± 3.6e-05
same,peptide microarray binding signal,[4]; [24],0.000865 ± 1.8e-05

# Reference: the supplement of paper PMC4022240
